Screening data deposited in PubChem by National Center for Advancing Translational Sciences (NCATS).
A selection: hits, their analogues and other compounds. The true share with any hit is near 9.4%.
Pf growth 96h = P. falciparum growth inhibition at 96 hour, primary screen for plastid delayed-death inhibitors | hit rate 6.9% among 320,000 | P. falciparum luciferase reporter growth, 96 h | Potency, µM (doses to about 28.7 µM), inactives show at the top dose activity change, negative = inhibition, hits mostly inhibitors | AID 504834; note: % is set by controls: 0 for no effect and ±100 for the full control effect
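Two-generation exposure (96 h) targets delayed-death phenotype. Reporter parasites carrying integrated firefly luciferase, in red cells at 2% hematocrit and 0.05% parasitemia final, kept at 37 C, 5% CO2; luminescence loss indicates inhibition.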
SARS PLP yeast = blocks SARS-CoV papain-like protease in a yeast assay | S. cerevisiae expressing SARS-CoV PLpro, growth rescue | Potency, µM (highest dose often 32.9 µM), for inactives: top-dose activity, positive = growth rescue, actives largely listed as activators | hit rate 0.19% among 330,000 | AID 485353; calls by dose curve; note: 0% is about no effect; nearly all actives have a fitted effect of over 55% in size
AMA1-RON2 inh = inhibitors of Plasmodium falciparum AMA1-RON2 interaction; AlphaScreen AMA1-biotinylated RON2 peptide binding; Potency, µM (top dose mostly 58.2 µM), without a hit: at the highest dose activity change, negative = inhibition, most hits filed as inhibitors; hit rate 0.2% among 360,000;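 note: 0% = vehicle wells and -100% = peptide control; nearly all actives have a fitted effect of over 45% in size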
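AMA1 (3D7) with his tag at 25 nM final met compounds first, then biotinylated RON2 peptide at 25 nM; detection used donor plus acceptor beads, 10 µg/mL apiece, read by AlphaScreen after 30 min at room temperature.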
Pf growth 48h = P. falciparum growth inhibition at 48 hours (one generation) | P. falciparum luciferase growth in erythrocytes, 48 h | hit rate 5.9% among 310,000 | Potency, µM (series often up to 28.7 µM), inactives show at the highest dose activity change, negative = inhibition, actives largely listed as inhibitors; note: % is set by controls: 0 for no effect and ±100 for the full control effect
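Compounds are pin-transferred into medium, infected erythrocytes (2% hematocrit, 0.1% parasitemia final) are added, and plates sit one parasite generation at 37 C in 5% CO2. Detection reagent is then added and luminescence measured.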
* marks the source's active call; other numbers are inactive results; u = inconclusive; x = no result given; [ ] = remark or other dose. Unless noted, calls come from the whole dose curve; as a rule, active = well fitted curve in the direction sought with a large enough effect; inconclusive = small, poorly fitted or top-dose-only effect, or another doubt; inactive = no such curve, though single readings can be large; an effect the other way counts as inactive or inconclusive. Potency is the fitted concentration of half-maximal effect.

SMILES	Pf growth 96h	SARS PLP yeast	AMA1-RON2 inh	Pf growth 48h
CCOCCCNC(=O)C1CCCN(S(=O)(=O)c2cccc3nsnc23)C1 (stereo not drawn)	8.3µM*	-11%	-5%	-9%
COc1ccc(F)c(CN2CCN(CCc3ccccc3)C(CCO)C2)c1 (stereo not drawn)	3.7µM*	-1%	-25%	-23%
O=C(NNC(=S)NCc1ccco1)c1ccc(Cl)s1	u	6%	91%	43%
CCOc1ccc2nc(NC(=O)C3CCCN(S(=O)(=O)c4cccs4)C3)sc2c1 (stereo not drawn)	-14%	-6%	-20%	15µM*
OCC[C@@H]1C[C@@H](O)[C@H](O)[C@]2(OCc3ccccc32)O1	8%	-9%	-9%	3%
CCOC(=O)CCCCC(=O)c1[nH]c(=O)[nH]c1CSc1nc(C)cc(C)n1	7%	-1%	-25%	x
CC(=O)Nc1nc2ccccc2n1Cc1ccccc1Cl	u	1%	64%	3.3µM*
OC(COc1ccccc1)CN1CCCC1 (stereo not drawn)	-1%	-1%	-22%	-14%
Cc1cc(N2CCN(c3ccccn3)CC2)n2c(nc3ccccc32)c1C#N	1%	-9%	7%	4.7µM*
CC12CN3CC(C)(CN(C1)C3c1ccncc1)C2=O (stereo not drawn)	31%	1%	7%	0%
COC(=O)c1ccccc1NC(=O)c1onc(C)c1Cl	5.2µM*	0%	7%	31%
CC(C)CCNC(=O)C12CN(Cc3ccccc3)CC1C(c1ccc([N+](=O)[O-])cc1)=NO2 (stereo not drawn)	u	-3%	u	u
COC(=O)CSC1=C(C#N)C(c2ccc(C(C)C)cc2)CC(=O)N1 (stereo not drawn)	-24%	-13%	-8%	x
O=C(CCCO)c1ccc2c(c1)OCCO2	2%	x	-9%	19%
CC(=O)O/N=C1\C(=O)N(Cc2ccc(C)cc2)c2ccccc21	u	-7%	-11%	u
COc1ccc(C)cc1NC(=O)CN1C(=O)COc2ccc(C)cc21	5.2µM*	u	-2%	-10%
C[C@]12CCC3C(CC[C@H]4CC(O)CC[C@]34C)C1CC/C2=N/O (stereo partly drawn)	u	-5%	2%	-3%[0.00184 µM]
c1ccc(-c2csc3ncnc(N4CCN(Cc5ccc6c(c5)OCO6)CC4)c23)cc1	u	-2%	-5%	13µM*
O=C(COc1coc(CN2CCc3ccccc3C2)cc1=O)Nc1cccc(F)c1	4.7µM*	1%	7%	6%
c1ccc2c(Cn3ccnc3)c[nH]c2c1	u	-6%	-2%	7%
CCCS(=O)(=O)c1nc(S(=O)(=O)c2ccc(C)cc2)c(N2CCc3ccccc3C2)s1	u	-16%	-2%[11.6 µM]	2.3µM*
CCCNc1nc(OC(C(F)(F)F)C(F)(F)F)nc(OC(C(F)(F)F)C(F)(F)F)n1	x	4%	-1%	9%
COc1ccc(NC(=O)CN(C)CC(=O)c2c(C)[nH]c3ccccc23)cc1	12µM*	-3%	38%[11.6 µM]	u
C=CCN(C(=O)C1CSC2(C)CCC(=O)N12)c1nc(-c2ccccc2)cs1 (stereo not drawn)	u	-19%	-30%	12µM*
COCCN(C(=O)COC(=O)C1COc2ccccc2O1)c1c(N)n(Cc2ccccc2)c(=O)[nH]c1=O (stereo not drawn)	31%	-1%	6%	9%
SMILES	Pf growth 96h	SARS PLP yeast	AMA1-RON2 inh	Pf growth 48h
CCOc1ccc(S(=O)(=O)N2CCCCC2)cc1NC(=O)c1cccnc1OCC	x	2%	2%	x
COc1ccc(OCC(=O)N2CCN(c3nnc(-c4ccccc4)c4ccccc34)CC2)cc1	1.9µM*	-6%	-9%	u
O=C(N/N=C/c1cnc(N2CCCCC2)s1)c1ccc(C(F)(F)F)cc1	u	-1%	13%	3.3µM*
CCOC(=O)c1ccc(-n2ncc(C(=O)OCC)c2N)cc1	u	-1%	-6%	26%
COc1ccc(OC)c(C(=O)C2COC(=O)C2)c1 (stereo not drawn)	49%	1%	8%	10µM*
O=C(O)C1=C(C2CCCCC2)C(=O)c2ccccc21	x	x	2%	x
CCCCCn1c(NC(=O)c2ccco2)c(S(=O)(=O)c2ccc(C)cc2)c2nc3ccccc3nc21	u	-2%	13%	5.2µM*
CC1=C(C(=O)OCc2ccccc2)C(c2ccc(C#N)cc2)NC(=O)N1CCCC(=O)O (stereo not drawn)	-26%	5%	13%	1%
COc1cc(/C=N\NC(=O)c2ccc(Cn3cc(Br)c([N+](=O)[O-])n3)o2)cc(OC)c1O	2%	1%	0%	4%
CN(C)CCNCCCOc1ccccc1-c1ccccc1	47%	-1%	x	2.6µM*
CC(C)CNc1nc(N)c([N+](=O)[O-])c(N2CCCCCC2)n1	10µM*	-2%	-17%	u
CC(C)CNC(=S)NNC(=O)CC(C)O (stereo not drawn)	u	-1%	115%	-5%
Cc1ccnc(N2C(=O)c3ccccc3C2Nc2ccccc2Cl)c1 (stereo not drawn)	u	-12%	1%	u
COc1ccc(CN2CCC(N3CCC(C(=O)N4CCOCC4)CC3)CC2)c(F)c1	10µM*	1%	-2%	11%
Cc1ccc(/C=N/NC(=S)NCCc2ccccc2)s1	u	7%	81%	12µM*
CC1CCN(C2=NC(=O)/C(=C/c3cn(-c4ccccc4)nc3-c3cccc(S(=O)(=O)N(C)C)c3)S2)CC1	u	8%	-9%	7.4µM*
COc1ccccc1NS(=O)(=O)c1ccc2c(c1)NC(=O)C(C)S2 (stereo not drawn)	78%	4%	-5%	u
O=c1cnnc(SCCc2ccccc2)[nH]1	x	-2%	-14%	9%
O=C(CC12CC3CC(CC(C3)C1)C2)N1CCN(S(=O)(=O)c2cccs2)CC1	13µM*	4%	-14%	u
O=S(=O)(Nc1ccc(O)c(CN2CCCCC2)c1)c1ccccc1	0.59µM*	5%	-2%	u
CN(C)c1cccc(C(=O)OCC(=O)Nc2ccccc2-c2ccccc2)c1	u	-10%	-28%	u
CNC[C@H]1Oc2cc(Br)ccc2S(=O)(=O)N([C@@H](C)CO)C[C@H]1C	x	x	13%	x
Nc1ncnc2c1ncn2C1C=C(CO)C(O)C1O (stereo not drawn)	x	x	14%	x
COc1ccccc1N(CC(=O)NCc1ccccc1)C(=O)CCC(=O)Nc1ccccn1	u	-8%	0%	u
